Screening results: PubChem, National Center for Advancing Translational Sciences (NCATS)
The list is not random: actives were taken first. Their share in the collection is about 11%.
Pf growth 48h: inhibits P. falciparum growth in the first generation, 48 h; Potency, µM (top dose mostly 28.7 µM), inactives show at the highest dose activity change, negative = inhibition, hits mostly inhibitors; actives 5.9% (n = 310,000); P. falciparum luciferase growth in erythrocytes, 48 h
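Firefly luciferase activity from engineered P. falciparum reports growth; inhibitors lower the luminescent signal. Cultures contained 2% hematocrit erythrocytes at 0.1% final parasitemia.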
Pf growth 96h: P. falciparum growth inhibition at 96 hours | P. falciparum luciferase reporter growth, 96 h | Potency, µM (series often up to 28.7 µM), for inactives: at the top dose activity change, negative = inhibition, most hits filed as inhibitors | actives 6.9% (n = 320,000) | AID 504834
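Readout is luminescence from an integrated firefly luciferase in P. falciparum. Red cells, 2% hematocrit and 0.05% parasitemia final, were cultured with compound through two parasite generations (96 hours) at 37 C, 5% CO2.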
AMA1-RON2 inh: disrupts binding of P. falciparum AMA1 to RON2; actives 0.2% (n = 360,000); AlphaScreen AMA1-biotinylated RON2 peptide binding; Potency, µM (highest dose often 58.2 µM), for the others: at the highest dose activity change, negative = inhibition, hits mostly inhibitors;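 further: 0% = vehicle wells and -100% = peptide control; nearly all actives have a fitted effect of over 45% in size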
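AMA1 (3D7) with his tag at 25 nM final met compounds first, then biotinylated RON2 peptide at 25 nM; detection used donor plus acceptor beads, 10 µg/mL apiece, read by AlphaScreen after 30 min at room temperature.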
HCV inhibitor: inhibitors of hepatitis C virus infection; Potency, µM (highest dose often 41.8 µM), inactives show top-dose activity change, negative = inhibition, usual class: inhibitors; Huh7.5.1 HCVcc-Cre infection, luciferase reporter, 44 h; actives 3.4% (n = 340,000)
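Compounds are dispensed onto cells plated 4 h earlier at 1,000 per well, with HCVcc-Cre virus (about 0.5 moi) added next. Following 44 h of culture, luminescent signal is measured for 15 sec after 15 min with substrate at room temperature.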
An asterisk follows results filed as active; [ ] = dose if it differs, or a comment. The call rests on the fitted dose curve; in most records, active means well fitted curve in the direction sought with a large enough effect; inconclusive means small, poorly fitted or top-dose-only effect, or another doubt; inactive means no such curve, though single readings can be large; an effect the other way counts as inactive or inconclusive. Unless noted, on the % scale 0 is the no-effect control and ±100 the full control effect; potency means the concentration at half of the fitted maximal effect.

How did COc1ccc(-n2c(SCC(=O)NCC3CCCO3)nc3c(c2=O)SCC3)cc1 (stereo unspecified) do in these assays?
Pf growth 48h: 9%; Pf growth 96h: 17%; AMA1-RON2 inh: -5%; HCV inhibitor: 27%

What do the screens show for `Cc1cc(N)c2cc(NC(=O)/C=C/c3ccccc3Cl)ccc2n1`?
Pf growth 48h: 0.47µM*; Pf growth 96h: 0.59µM*; AMA1-RON2 inh: inconclusive; HCV inhibitor: 11µM*

How did Cc1cccc(C)c1NC(=O)C(c1ccc(C(F)(F)F)cc1)n1c(=O)c(-c2cc3ccccc3[nH]2)nc2ccccc21 (stereo unspecified) do in these assays?
AMA1-RON2 inh: 60%

How did Cc1ccsc1CNCC(O)c1ccccc1 (stereo unspecified) do in these assays?
Pf growth 48h: 12µM*; Pf growth 96h: -26%; AMA1-RON2 inh: -13%; HCV inhibitor: 20%

Results for O=C(Cn1nc(CNc2ccc(Br)cc2)[n+]2c1CCCCC2)c1ccc([N+](=O)[O-])cc1 ?
Pf growth 48h: 2.1µM*; Pf growth 96h: inconclusive; AMA1-RON2 inh: -1%; HCV inhibitor: -6%

Results for O=C(C[C@H]1CC[C@H]2[C@@H](COC[C@@H](O)CN2S(=O)(=O)c2ccccc2)O1)N[C@@H]1CCN(Cc2ccccc2)C1 ?
AMA1-RON2 inh: 1%

What do the screens show for `CCc1sc(C(=O)Nc2ccc3c(c2)OCO3)cc1C`?
AMA1-RON2 inh: 11%; HCV inhibitor: inconclusive

Results for CC1CC1C(=O)OCC(=O)NNC(=O)c1ccc([N+](=O)[O-])cc1 (stereo unspecified) ?
Pf growth 48h: -22%; Pf growth 96h: -19%; AMA1-RON2 inh: 26%[11.6 µM]; HCV inhibitor: 16%

Results for O=S(=O)(c1cc(Cl)ccc1Cl)N1CCN(Cc2ccc3c(c2)OCO3)CC1 ?
Pf growth 96h: 10µM*; AMA1-RON2 inh: -1%; HCV inhibitor: -27%

Results for COc1ccccc1CCNC1CCCCCC1 ?
Pf growth 48h: 4%; Pf growth 96h: 0%; AMA1-RON2 inh: 4%; HCV inhibitor: -9%

Results for CCOc1ccc(OCC)c(-c2c(=O)n(OCc3ccccc3Br)c3ccccc3[n+]2[O-])c1 ?
Pf growth 48h: inconclusive; Pf growth 96h: 9.3µM*; AMA1-RON2 inh: -6%; HCV inhibitor: -1%

Results for NC(=S)n1[nH]c(-c2ccc([N+](=O)[O-])cc2)c(N=Nc2ccc(Cl)cc2)c1=O ?
Pf growth 48h: inconclusive; Pf growth 96h: 9%; AMA1-RON2 inh: -1%; HCV inhibitor: 6.3µM*

Results for CCc1ccc2[nH]c(=O)c(CN(CCN(C)C)C(=S)NCc3ccco3)cc2c1 ?
Pf growth 48h: inconclusive; Pf growth 96h: 10%; AMA1-RON2 inh: 2%; HCV inhibitor: -27%

What do the screens show for `COc1ccc(C(=O)O/N=C(\N)c2ccccc2Cl)cc1OC`?
Pf growth 48h: 10%[0.00184 µM]; Pf growth 96h: 5.2µM*; AMA1-RON2 inh: 12%; HCV inhibitor: 10µM*

Results for Cc1cc(Cl)ccc1C(=O)C1CCCN(C(=O)c2ccc3ncccc3c2)C1 (stereo unspecified) ?
Pf growth 48h: 1%; Pf growth 96h: inconclusive; AMA1-RON2 inh: -6%; HCV inhibitor: -9%

What do the screens show for `COc1ccc(OC)c(C2Nc3ccccc3NC3=C2C(=O)CC(C)(C)C3)c1` (stereo unspecified)?
Pf growth 48h: 19%; Pf growth 96h: 4.1µM*; AMA1-RON2 inh: 2%; HCV inhibitor: 2%

Results for OC(COc1ccccc1)CN1CCOCC1 (stereo unspecified) ?
Pf growth 48h: -15%; Pf growth 96h: 12µM*; AMA1-RON2 inh: 4%; HCV inhibitor: inconclusive

What do the screens show for `Cc1ccc(/C=C2/NC(=O)N(Cc3ccccc3)C2=O)o1`?
Pf growth 48h: -19%; Pf growth 96h: -18%; AMA1-RON2 inh: 0%; HCV inhibitor: 4%

How did COc1ccc(-c2c(C#N)c(N)nc3c2CCC3)cc1 do in these assays?
Pf growth 48h: inconclusive; Pf growth 96h: 4%; AMA1-RON2 inh: 17%; HCV inhibitor: inconclusive

Results for CCOC(=O)c1cnc(SC)nc1Sc1cc(Cl)ccc1Cl ?
Pf growth 48h: inconclusive; Pf growth 96h: 10µM*; AMA1-RON2 inh: 17%; HCV inhibitor: -2%

How did Cc1ccc(NC(=O)CSc2ccc(Br)cc2)cc1S(=O)(=O)N1CCOCC1 do in these assays?
Pf growth 48h: inconclusive; Pf growth 96h: -26%; AMA1-RON2 inh: 2%; HCV inhibitor: 32µM*

How did COC(=O)[C@@H]1C[C@@H]2CC[C@@H](O)C[C@@H]2N1Cc1ccccc1OS(=O)(=O)c1ccc(C)cc1 do in these assays?
Pf growth 48h: 10µM*; Pf growth 96h: inconclusive; AMA1-RON2 inh: -6%; HCV inhibitor: -1%

Results for O=C(NC1CCCCC1)N1CCCC(CNS(=O)(=O)Cc2ccccc2)C1 (stereo unspecified) ?
Pf growth 48h: 13%; Pf growth 96h: inconclusive; AMA1-RON2 inh: 7%; HCV inhibitor: -4%

Results for CCOc1ccc2nc(SCC(=O)Nc3nonc3C)[nH]c2c1 ?
Pf growth 48h: 26%; Pf growth 96h: inconclusive; AMA1-RON2 inh: -19%; HCV inhibitor: 20%

What do the screens show for `Cc1occc1-c1nnc(SCC(=O)N2CCN(c3ccccc3)CC2)n1C`?
Pf growth 48h: -5%; Pf growth 96h: inconclusive; AMA1-RON2 inh: -10%; HCV inhibitor: 6%

Results for CCC(CC)NC(=O)c1oc2ccccc2c1COc1ccccc1 ?
Pf growth 48h: 6.6µM*; Pf growth 96h: 4.1µM*; AMA1-RON2 inh: -4%; HCV inhibitor: inconclusive

How did CCOc1ccccc1NC(=O)CC(O)(C(F)(F)F)C(F)(F)F do in these assays?
Pf growth 48h: -4%; Pf growth 96h: 40%; AMA1-RON2 inh: inconclusive; HCV inhibitor: 10%

What do the screens show for `Cc1[nH]c2ccccc2c1C(=O)CN1CCN(C2CCCCC2)CC1`?
Pf growth 48h: inconclusive; Pf growth 96h: -20%; HCV inhibitor: inconclusive

How did Cc1ccc(S(=O)(=O)N2C[C@@H](C)[C@]3(C2)[C@H](O)[C@H](OC(=O)NC2CCCC2)C[C@H]2C(=O)N(c4ccccc4)C(=O)[C@H]23)cc1 do in these assays?
AMA1-RON2 inh: -8%

How did O=C(Nc1ccc2[nH]c3c(c2c1)CCCC3)c1ccco1 do in these assays?
Pf growth 48h: 3.7µM*; Pf growth 96h: inconclusive; AMA1-RON2 inh: -2%; HCV inhibitor: 13µM*

What do the screens show for `CCN(CC)S(=O)(=O)c1ccc(N2CCOCC2)c(NC(=O)C23CC4CC(CC(Cl)(C4)C2)C3)c1`?
Pf growth 48h: 8.3µM*; Pf growth 96h: 3.7µM*; AMA1-RON2 inh: -19%; HCV inhibitor: inconclusive

Results for CN(C)CCNC(=O)/C(=C/c1ccc(-c2ccc(Cl)cc2)o1)NC(=O)c1ccccc1 ?
Pf growth 48h: 13µM*; Pf growth 96h: 29%; AMA1-RON2 inh: 4%; HCV inhibitor: 10µM*

How did COc1cccc(-c2cc(C(=O)Nc3ccc4c(c3)OCCO4)c3ccccc3n2)c1 do in these assays?
Pf growth 48h: 9.3µM*; Pf growth 96h: 6.6µM*; HCV inhibitor: 0%

How did COc1ccc(/C=C/C(=O)c2ccccc2O)cc1CN1CCOCC1 do in these assays?
Pf growth 96h: 10µM*; AMA1-RON2 inh: -26%; HCV inhibitor: inconclusive
